Structures are written as SMILES. Results filed as inconclusive are left out. Entries that show only a call come without a potency. Active and inactive are the calls of the source. The call rests on the fitted dose curve.

In PubChem BioAssay (NCATS) one finds Potency data, which are given here for 17 compounds.

This assay is described as follows: Primary qHTS for Vero E6 cytotoxicity: counterscreen for inhibitors of SARS-S pseudo-typed particle cell entry (AID 1479150). The settings on record: cell viability; series mostly up to 57.1 µM. (In general: In qHTS, concentration-response curves come from the screen itself.)
On to `CCCN(CCC)S(=O)(=O)c1ccc(C(=O)O)cc1`, for which the Potency result was “inactive”. For the compound `C[C@@H](O)[C@H]1C(=O)N2C(C(=O)O)=C(S[C@@H]3CN[C@H](C(=O)N(C)C)C3)[C@H](C)[C@H]12`, the Potency result was “inactive”. Take `O=P(O)(O)C(O)(Cc1cccnc1)P(=O)(O)O`: the Potency entry is “inactive”. For `CC(C)NC[C@@H](O)COc1ccc(CC(N)=O)cc1` the value was “inactive”. As for `O=C1NC(=O)C(c2ccccc2)(c2ccccc2)N1`, the entry is “inactive”; as for `c1cnc2cc3c(cc2n1)C1CNCC3C1`, “inactive”; as for `CC1(C)S[C@@H]2[C@H](NC(=O)C(C(=O)O)c3ccccc3)C(=O)N2[C@H]1C(=O)O` (some centres not stated), “inactive”. Take `CC(C)(C)NC(=O)[C@@H]1CN(Cc2cccnc2)CCN1C[C@@H](O)C[C@@H](Cc1ccccc1)C(=O)N[C@H]1c2ccccc2C[C@H]1O`: the Potency entry was “inactive”. For `CCCN[C@H]1CCc2nc(N)sc2C1` the value was “inactive”; for `CC(=O)CCCCn1c(=O)c2c(ncn2C)n(C)c1=O`, “inactive”.

For the compound `CC(C)NCC(O)c1ccc(O)c(O)c1` (configuration not stated), the Potency entry is “inactive”. For `COC(=O)[C@@H]1CC2=CC(=O)CC[C@]2(C)[C@@]23O[C@@H]2C[C@@]2(C)[C@@H](CC[C@@]24CCC(=O)O4)[C@H]13` the value was “inactive”; for `CC(S)C(=O)NCC(=O)O` (configuration not stated), “inactive”; for `CCCCCOC(=O)Nc1nc(=O)n([C@@H]2O[C@H](C)[C@@H](O)[C@H]2O)cc1F`, “inactive”. As for `CCn1cc(C(=O)O)c(=O)c2cc(F)c(N3CCNCC3)cc21`, the Potency entry is “inactive”. Turning to `C=C(c1ccc(C(=O)O)cc1)c1cc2c(cc1C)C(C)(C)CCC2(C)C`, the Potency entry is “inactive”. On to `CCOC(=O)c1ncn2c1CN(C)C(=O)c1cc(F)ccc1-2`, for which the Potency result was “inactive”.
